In the library only some 0.88% were active in any assay of this set; here they are far more common.
APE1 inh – qHTS Assay for Inhibitors of the Human Apurinic/apyrimidinic Endonuclease 1 (APE1); Potency, µM (titrated, usually from 65.8 µM), for the others: at the highest dose activity change, negative = inhibition, usual class: inhibitors; 0.35% of 350,000 active; DNA repair nuclease/redox regulator APEX1 (Homo sapiens), P27695; recombinant APE1, TAMRA/BHQ-2 abasic DNA cleavage fluorescence; AID 2517, 2012;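 further: plate controls were vehicle for no effect and reference inhibitor for full effect; nearly all actives have a fitted effect of over 55% in size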
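Substrate: short duplex with […] THF abasic site, 5'-TAMRA and 3'-BHQ-2, 50 nM final. APE1 at 0.75 nM, preincubated 15 min RT with compound. Fluorescence increase from first to third read measured activity.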
ERG-DNA inh – qHTS for Small Molecule Inhibitors of the ERG Ets/DNA interaction; 0.028% of 370,000 active; Potency, µM (doses to about 76.9 µM), without a hit: at the top dose FP activity, negative = inhibition, usual class: inhibitors; AID 624246, 2012; fluorescence polarization, His-ERG Ets domain / labelled DNA; active means well fitted inhibition curve with a large enough effect in the polarisation, with a control signal flat; inconclusive means small, poorly fitted or top-dose-only effect, or effect the other way, or a change in a side signal; inactive means no such curve, though single readings can be large or run the other way; the % refers to the polarisation;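 further: polarization taken with two DNA probes labelled with fluorescein and Texas red; % of control where 0% means no effect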
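His-tagged ERG Ets domain (1 uM in the protein solution; 300mM KCl, 50mM Tris-HCl, 1mM EDTA, 1mM DTT, pH 7.5) received compound, then a probe mix of 5 nM fluorescein-DNA and 100nM Texas-615-DNA. Fluorescence polarization was read for both dyes.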
GCN5L2 inh – qHTS Assay for Inhibitors of GCN5L2; AID 504327, 2011; Potency, µM (doses to about 58.9 µM), for inactives: top-dose activity change, negative = inhibition, actives largely listed as inhibitors; Histone acetyltransferase KAT2A (Homo sapiens), Q92830; 0.21% of 390,000 active; GCN5L2 HAT assay, ThioGlo1 CoA-SH fluorescence; further: on the % scale 0 is the no-effect control and ±100 the full control effect
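Enzyme at 20nM final was mixed with library compounds for 15 min at room temperature. Peptide H3(1-25) at 75uM, acetyl-CoA at 70uM and ThioGlo1 at 50uM were then added. Plates were read immediately and after 20 min (Ex340nm/Em540nm).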
WRN inhibitor – qHTS for Inhibitors of WRN Helicase | Potency, µM (highest dose often 114 µM), for inactives: at the top dose activity change, negative = inhibition, usual class: inhibitors | WRN helicase unwinding, fluorescent forked duplex, kinetic | Bifunctional 3'-5' exonuclease/ATP-dependent helicase WRN (Homo sapiens), Q14191 | 0.46% of 360,000 active; further: on the % scale 0 is the no-effect control and ±100 the full control effect; nearly all actives have a fitted effect of over 55% in size
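Kinetic fluorescence helicase assay: unwinding of a quenched forked DNA duplex (100 nM final) with 2 mM ATP final raises red fluorescence (525/598 nm). Compounds sat 15 min at room temperature with 20 nM WRN beforehand.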
RECQ1 inh-1 – qHTS Assay for Inhibitors of RecQ-Like Dna Helicase 1 (RECQ1) | ATP-dependent DNA helicase Q1 (Homo sapiens), P46063 | RECQ1 DNA unwinding, red fluorescence kinetic read | Potency, µM (top dose mostly 57.3 µM), without a hit: at the top dose activity, negative = inhibition, most hits filed as inhibitors | 0.54% of 240,000 active;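 further: plate controls were vehicle for no effect and no enzyme for full effect; nearly all actives have a fitted effect of over 30% in size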
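RECQ1T1 50 nM; forked duplex (20 bp + 30-nt ss tails) 200 nM, ATP 2 mM final; pH 8.0, 2 mM MgCl2, 2.5 ug/ml poly(dI-dC); 15 min compound preincubation; discontinuous kinetic read over 2 h at RT.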
BLM inh – qHTS Assay for Inhibitors of Bloom's syndrome helicase (BLM) | AID 2528, 2010 | recombinant BLM DNA unwinding, fluorescence dequenching | Potency, µM (highest dose often 56.1 µM), inactives show at the top dose activity change, negative = inhibition, usual class: inhibitors | 0.2% of 350,000 active;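 further: plate controls were vehicle for no effect and no enzyme for full effect; nearly all actives have a fitted effect of over 35% in size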
RECQ1 conf – Confirmation qHTS Assay for Inhibitors of RecQ-Like Dna Helicase 1 (RECQ1); RECQ1 helicase DNA unwinding, fluorescence; shares compounds with RECQ1 inh-1; AID 2708, 2010; Potency, µM (doses to about 229 µM), without a hit: top-dose activity change, negative = inhibition, most hits filed as inhibitors; 28% of 610 active; further: on the % scale 0 is the no-effect control and ±100 the full control effect; nearly all actives have a fitted effect of over 45% in size
RECQ1 ADP FP – Counterscreen for RECQ1 Inhibitors: ADP Fluorescence Polarization Displacement Assay; 27% of 530 active; shares compounds with RECQ1 inh-1; AID 2711, 2010; Potency, µM (top dose mostly 228 µM), for the others: at the highest dose activity change, negative = inhibition, hits mostly inhibitors; ADP fluorescence polarization displacement counterscreen; further: on the % scale 0 is the no-effect control and ±100 the full control effect; nearly all actives have a fitted effect of over 45% in size
RECQ1 inh-2 – Confirmation qHTS Assay for Inhibitors of RecQ-Like Dna Helicase 1 (RECQ1) - Round 2 Cherry Picks | shares compounds with RECQ1 inh-1 | Potency, µM (series often up to 119 µM), for the others: top-dose activity, negative = inhibition, actives largely listed as inhibitors | recombinant RECQ1 DNA unwinding, red fluorescence | 15% of 1,100 active; further: on the % scale 0 is the no-effect control and ±100 the full control effect; nearly all actives have a fitted effect of over 50% in size
Active calls of the source: *; i = inactive; ? = inconclusive; . = not tested or not shown; [ ] = remark or other dose. Unless noted, the call rests on the fitted dose curve; in most records, active means well fitted curve in the direction sought with a large enough effect; inconclusive means small, poorly fitted or top-dose-only effect, or another doubt; inactive means no such curve, though single readings can be large; an effect the other way counts as inactive or inconclusive. Potency means the concentration at half of the fitted maximal effect.

SMILES	APE1 inh	ERG-DNA inh	GCN5L2 inh	WRN inhibitor	RECQ1 inh-1	BLM inh	RECQ1 conf	RECQ1 inh-2	others
CCOc1ccc(S(=O)(=O)N(C(=O)c2ccco2)c2cc3sc(=O)oc3c3ccccc23)cc1	-0.1%	-2.8%	?	?	-5.4%	-10.9%	.	.
O=S(=O)(Nc1nc2ccccc2nc1Nc1cccc(S(=O)(=O)N2CCCCC2)c1)c1ccccc1	-5.6%	1.1%	?	-31.1%[57.1 µM]	?	-19.3%	.	?
Cc1ccc(O)c(N=Cc2cc(Cc3ccccc3)cc([N+](=O)[O-])c2O)c1	-11.6%	0.0%	-0.8%	?	12.6µM*	-21.9%	56.2µM*	?	RECQ1 ADP FP=44.7µM*
CCc1nnc(NS(=O)(=O)c2ccc(NC(=S)NC(=O)/C=C/c3ccc(C(C)C)cc3)cc2)s1	-4.9%	.	-26.8%	89.1µM*	?	-20.4%	.	?
CC1CCCC(C(=O)O)N1C(=O)CCSSCCC(=O)N1C(C)CCCC1C(=O)O (centres undefined)	-2.3%	6.9%	-4.4%	3.8%	-5.2%	-2.9%	6.6%	.	RECQ1 ADP FP=4.6%
Cn1c(=O)c(C(=O)COC(=O)c2cc(C3CC3)nc3ccccc23)c(N)n(Cc2ccccc2)c1=O	-9.9%	15.5%	-8.9%	-1.6%	-17.7%	-12.6%	.	.
COc1cccc(-c2ccc3ncnc(NCCc4c[nH]c5ccc(OC)cc45)c3c2)c1	?	.	-21.3%	.	i	-3.0%	.	.
Cc1cc(C)n2nc(C(=O)OCC(=O)c3cc(C)n(C)c3C)nc2n1	-9.6%	5.2%	-16.8%	?	?	-14.7%	.	?
COC1=C(Nc2ccc(C)cc2)C(=O)c2ccccc2C1=O	?	-1.3%	0.4%	-27.6%	?	-6.6%	.	-13.6%
O=C1Nc2ccccc2SC(c2ccccc2)C1O (centres undefined)	?	4.8%	-21.5%	?	31.6µM*	-7.6%	.	?
O=C(COC(=O)CCC(NC(=O)OCc1ccccc1)C(=O)OCC(=O)Nc1ccccc1)Nc1ccccc1 (centres undefined)	7.7%	-9.1%	1.1%	?	?	-5.9%	.	-20.2%
COc1ccccc1/C=C1\SC(=S)N(C(C(=O)O)c2ccccc2)C1=O (centres undefined)	-3.9%	3.3%	-12.3%	-4.6%	-6.1%	3.1%	.	.
COc1ccc(C(OCCN2CCC[C@H](C(=O)O)C2)(c2ccc(OC)cc2)c2ccc(OC)cc2)cc1	-1.7%	.	0.0%	.	8.5%	-0.6%	.	.
O=C(O)CN(CC(=O)O)Cc1cc2c(-c3ccccc3C(=O)O)c3cc(CN(CC(=O)O)CC(=O)O)c(=O)cc-3oc2cc1O	.	.	?	.	28.2µM*	15.8µM*	112µM*	.	RECQ1 ADP FP=0.141µM*
COc1cc(C(=O)NC(=S)Nc2ccc(N3CCCC3)cc2)cc(OC)c1OC	-10.0%	-11.0%	1.8%	-2.1%	?	-3.2%	.	-9.7%
COc1ccccc1CNC(=O)CCNC(=O)c1ccco1	31.0%	2.5%	-1.4%	-26.7%	.	.	.	.
S=c1[nH]nc(-c2cc(-c3ccco3)[nH]n2)n1-c1ccccc1Cl	14.1µM*	-7.0%	-19.6%	50.1µM*	7.94µM*	5.5%	15.3%[114 µM]	.	RECQ1 ADP FP=?
CNc1ccccc(C(=O)/C=C/c2ccccc2OC)c1=O	-3.5%	.	-2.9%	?	25.1µM*	-15.4%	.	?
Cn1c(CO)nc2cc(N)ccc21	-5.7%	-1.3%	-11.6%	-0.7%	4.9%	13.5%	.	.
O=C1C(C2=NC(C(=O)O)C3C(=O)N(c4ccccc4)C(=O)C23)=C(O)c2ccccc21 (centres undefined)	-1.4%	-6.0%	-7.8%	6.4%	-2.6%	-0.7%	15.0%	.	RECQ1 ADP FP=?
NC(=O)CSc1ncc2c(n1)-c1ccccc1N(Cc1ccccc1)S2(=O)=O	.	0.6%	-7.6%	.	.	-2.9%	.	.
Cc1ccc(NS(=O)(=O)c2cccc3nsnc23)cc1	9.6%	-6.0%	-1.5%	0.0%	-0.2%	-3.2%	.	.
Cc1cc(Cn2cnc3c2C[C@@H](C(=O)O)N(C(=O)C(c2ccccc2)c2ccccc2)C3)ccc1N	.	.	2.2%	.	.	.	.	.
COc1ccc(NC(=O)c2ccc(CNS(=O)(=O)c3cccc(OC)c3)cc2)cc1	-5.0%	-5.9%	-7.9%	-3.5%	35.5µM*	-3.6%	.	0.3%
CCN=C1S/C(=C\c2ccc(O)c(OCC)c2)C(=O)N1CC	-9.7%	2.5%	-10.1%	-11.1%	-18.3%	-5.3%	.	.
SMILES	APE1 inh	ERG-DNA inh	GCN5L2 inh	WRN inhibitor	RECQ1 inh-1	BLM inh	RECQ1 conf	RECQ1 inh-2	others
Cc1ccc(N2C(=O)C3C(C2=O)C(C(=O)c2ccc(Cl)cc2)N2CCCC32)cc1 (centres undefined)	10.4%	3.4%	-14.4%	5.8%	25.1µM*	-3.2%	.	-27.9%
CC(=O)c1cccc(N(C(=O)c2cnccn2)C(C(=O)NCc2ccccc2)c2ccco2)c1 (centres undefined)	8.3%	1.2%	-22.6%	-1.2%	39.8µM*	-2.6%	.	-8.2%
CCN1CCN(C(=O)c2sc3ncnc(N4CCc5ccccc5C4)c3c2C)CC1	24.4%	-0.5%	-0.8%	2.3%	28.2µM*	-1.1%	.	-14.2%
c1ccc(N2CCN(c3nc(-c4cccs4)nc4ccccc34)CC2)cc1	?	1.0%	-10.3%	-7.1%	-4.2%	-6.3%	.	.
O=C(c1ccc(Nc2nccc(-c3cc4ccccc4s3)n2)cc1)N1CCC(N2CCCC2)CC1	-7.4%	.	0.0%	.	?	?	.	25.1µM*
Nc1cccc2c(=O)[nH]ccc12	-6.6%	.	-12.5%	.	20µM*	-12.9%	?	.	RECQ1 ADP FP=50.1µM*
CN1CCN(S(=O)(=O)c2ccc(NC(=S)NC(=O)C3CCCCC3)cc2)CC1	-3.1%	-8.2%	-1.8%	-6.1%	?	-1.7%	.	-17.3%
